Assay results: article PMC12864922, “TDP-43 directly inhibits mRNA accumulation in neurites through modulation of mRNA stability”
Over roughly 9,900 sequences, “r (bound/input frequency ratio)” has its median near 0.7; the highest 2% begin near 6.5. The list comes from a sample in which the highest values are over-represented; it also holds similar and randomly drawn sequences.

B1: ENSMUSG00000061578.897|Ksr2|214:218 (ssRNA)
RNA: GGGAGUUCUACAGUCCGACGAUCGCUUCGAUAUCCGCAUGCUAUCCUGGGACACUACCCAAACCCUAGCACUCUCCCAGUGACUCUCCUAUGAGUACAUAUGCCAUCCUGCUUCCUUUGUGGCAAAACCCUGGGUCACCCAGAGACAGAUUUCCCAGAAUCCCUGGGCCACUUCUCAAUUCUACCCAUGACAGACAUGUCCCAUCCAUGAGCCCAGAUAGUCAAAGACUUCAGCACAAGGGUGUUUAGAGUAGGCACACACGAAGUAUCAAUAAGGUUAUUGAGAUGAGGAUUUAGAAAGAUCCUCUUGCGGUCGCACUAGUGUGGAAUUCUCGGGUGUCAAGG
B2: ENSMUSG00000090935.723|Synj2bp (ssRNA)
RNA: GGGAGUUCUACAGUCCGACGAUCGCUUCGAUAUCCGCAUGCUAAACAUUGUUUUAUUCCUAGGUGCUCAGGACAGACUGAUCAACCUCCAGUAACAUAUGUGGUUAGUAAGUGCUUCAGCUUGUGUAGCCAUUAAUAACCAAGUCAUAGGAUUGUGAAUCUAAAAUACUCCUGGGUAAAAUUUGUAUUAGAAUGGAAAAAAAAAUGAGGGUCAGAAAGGUGAGCUAACUUCAAGUUAGAUACUCCCCUCUAUUUUGGUCUCAAAUUUGUUUUAGUGUGUCCACAACAUGAAAACAUACAAAAACUCUUGCGGUCGCACUAGUGUGGAAUUCUCGGGUGUCAAGG
B3: ENSMUSG00000058297.523|Spock2 (ssRNA)
RNA: GGGAGUUCUACAGUCCGACGAUCGCUUCGAUAUCCGCAUGCUAUGGGUGGGCACAGGUCUGCCUUGCUCCAGCCCCCUCCCUUGGUUUCUGUUGGUACCCAUUUGGCUUUUAUCUGCUUUCUGCUUCACCACUAAGUGCGUAGGUGGGGUCUUUUGAUAUCGGCUCCCCAAAGCCCAAGCCCACAGCCCUAGGAGAGAACCAGGGGCCCAUCUUUGACACCUGGGCCAUCACGAGCCCUCCCGCCUGCAGUUGUCCUAGGGAAAGACCUGGGGGUGCAAAAGGAGAUUCAAGACAUCCGUACCCUCUUGCGGUCGCACUAGUGUGGAAUUCUCGGGUGUCAAGG
B4: ENSMUSG00000004113.207|Cacna1b|52:56;242:246 (ssRNA)
RNA: GGGAGUUCUACAGUCCGACGAUCGCUUCGAUAUCCGCAUGCUAAGGAAGCAUCGGGUGGAUUGGGUGGGAGCUGCUCAGAGCAGCACGGGGGCUACACACUUAGGGACAUUGACAGUGUCCAUCAGCAUGUCAGAGAAGCAGCUGUAGUGCCCGUGUUUCUCCCUGAGUCAUGGGUUCUGAAGAAGCCAGAGCGGCACAAUGCGUGCUUGCAUGAGGCACUUUCAGCCUUUUUAAAUCUGACUCUCAGGGAUGGGAUGCCUGCCAAGUAGGGUGUAAUCUCUGUACACAUUUUAAAACAACAACUCUUGCGGUCGCACUAGUGUGGAAUUCUCGGGUGUCAAGG
B5: ENSMUSG00000032194.344|Kank2 (ssRNA)
RNA: GGGAGUUCUACAGUCCGACGAUCGCUUCGAUAUCCGCAUGCUAAACACCCACCAGUCUCUCCUCUCCUUCCCGCUAUACUCCAGUUUUCUUUCUACUCUGUGACCACGGUACAUCCAUGAAGACAGUGUUACACGUAAAUGAAGUAUUCUUUUCUUGUAAUCAUAUUUUAGAAAGUAAAAGGACUUAAUAAAGCUACAAAUAAAAACAUUGCCUCGUGUCUGUUUGUUCUCCUUCUUUUUAGGCUAGCCUUGAACUCCUGAUCCUCCUGCCUUCCAUCUCCCAAGUGCUGGGAUGACAGGCACCUCUUGCGGUCGCACUAGUGUGGAAUUCUCGGGUGUCAAGG
B6: ENSMUSG00000004113.341|Cacna1b|1:8;11:16 (ssRNA)
RNA: GGGAGUUCUACAGUCCGACGAUCGCUUCGAUAUCCGCAUGCUACACACACAAGCACACAUCAGCAAGUGGCUAUUGUCAACCAUAGGGCUAUGCAACAAAAGACACAUUACUAGAAACAAAACACAAGACCACCACUUGGUCUAGGGUUUCAGCAUGAUUGUGACCAAACCUUUUAUAGAAUUUCCUUAUACAAAGGCACAAUACCCUGAAACUUUAACAGAGUAUUUUAUUCCAGUAGGGUAAAAUUAAACGGGACUCUUGGACUGCGCAUGUGACUGCACCCACGUUGCAACAGAGAAGGACUCUUGCGGUCGCACUAGUGUGGAAUUCUCGGGUGUCAAGG
B7: ENSMUSG00000061578.75|Ksr2 (ssRNA)
RNA: GGGAGUUCUACAGUCCGACGAUCGCUUCGAUAUCCGCAUGCUAAUGGAACCAGAAACAAUACACCUGCUCCGUUGUCAAGGCUUCUAGGCCAAGGUCAGGGUAGGGAGGUGGGGUGGGUUAAACUUGCAAACAUCUGAUUUUAGAGGUCCCAUUCCAAGAUGGAAGUCACCGGUUGCCGCUGAGCACACAAUUCUGAAGGACAGUAGGCAGUCCUGCAGGUCUUUUUUAGCACAGGGCCUCUCUGGGGACCAGUCCCUGGCCUUCACCCUUCUCCCAUUUUGUAAGAACACUGUUCUAACUCACUCUUGCGGUCGCACUAGUGUGGAAUUCUCGGGUGUCAAGG
B8: ENSMUSG00000034801.114|Sos2 (ssRNA)
RNA: GGGAGUUCUACAGUCCGACGAUCGCUUCGAUAUCCGCAUGCUACCCCAGGUGAUCAGCAGCAUUGCUUCCUCGGCUCCCCAGUGCUGCCCUAGGCCAGUAUAAAGACUCUGUAUUGCACUGUAGACUCUGCUAGCAGACGGCACUGAGAGGAGCCAGCGCUCGAGGGCGUUCUCACGCCUGACUGAUAGAUACCUUUUUAGGGUGAUGAACUUACACAGAUGCAGAAGAUAUGGGGUGGUGGUCCUGGGUUUUAACCCUCUGACCGUCUUCUAGCUUCUAAUUUUGUUUGGUUUUUACAUCUACUCUUGCGGUCGCACUAGUGUGGAAUUCUCGGGUGUCAAGG

These binders were tested against TDP-43 (Homo sapiens, UniProt Q13148 1-414) (assay: RNA Bind-n-Seq with designed 260-mer pool; 25 mM Tris-HCl, 150 mM KCl, 3 mM MgCl2, BSA (printed 500 mg/mL), 20 units/mL SUPERase IN; pH not stated; 500 nM RNA pool, 1 h, 4 C; TDP-43 5, 50, 500 nM; high values mean tight binding). Conditions: protein: recombinant; tags: SBP (GST cleaved off with PreScission; pGEX-GST-SBP).
Chain of TDP-43 (Q13148 whole entry): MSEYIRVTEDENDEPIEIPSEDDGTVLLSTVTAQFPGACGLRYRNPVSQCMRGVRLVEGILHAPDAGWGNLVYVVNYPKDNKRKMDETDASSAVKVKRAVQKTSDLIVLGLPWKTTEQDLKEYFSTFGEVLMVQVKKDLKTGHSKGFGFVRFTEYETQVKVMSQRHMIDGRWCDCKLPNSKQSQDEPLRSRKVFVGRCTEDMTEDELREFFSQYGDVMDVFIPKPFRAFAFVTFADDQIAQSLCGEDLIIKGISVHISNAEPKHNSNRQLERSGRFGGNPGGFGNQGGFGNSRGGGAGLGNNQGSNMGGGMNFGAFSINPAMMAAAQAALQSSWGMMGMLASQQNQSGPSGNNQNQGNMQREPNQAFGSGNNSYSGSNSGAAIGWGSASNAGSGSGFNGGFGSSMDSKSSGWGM
Method in brief: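 For each oligo, R gives binding as its mapped-read-normalized abundance after pulldown divided by its abundance in input. Bead-captured SBP-tagged TDP-43 (5, 50 or 500 nM) was incubated with 500 nM of an in vitro-transcribed 260-nt 3′ UTR oligo pool for 1 h at 4 °C in 25 mM Tris-HCl, 150 mM KCl, 3 mM MgCl2, BSA and SUPERase IN on streptavidin beads. Washed, biotin-eluted RNA was reverse transcribed, PCR-amplified and sequenced.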

Binder | binding signal
B1 | 0.295 R (bound/input frequency ratio)
B2 | 0.199 R (bound/input frequency ratio)
B3 | 0.928 R (bound/input frequency ratio)
B4 | 0.888 R (bound/input frequency ratio)
B5 | 0.585 R (bound/input frequency ratio)
B6 | 0.234 R (bound/input frequency ratio)
B7 | 0.151 R (bound/input frequency ratio)
B8 | 0.44 R (bound/input frequency ratio)
